Measurements as given in PubChem BioAssay (EPA / NIEHS).
Inconclusive results are not listed. The source made the active and inactive calls. The calls were made as follows: active = hit-call score of the fitted dose curve at least 0.9, where 1 is the maximum; inconclusive = response in the unintended direction; inactive = score below 0.9.

target: Bile acid receptor (Homo sapiens) (UniProt Q96RI1); test: ATG_FXR_TRANS: Attagene TRANS-FACTORIAL HepG2 Assay for Farnesoid X Receptor (FXR) (AID 2282979); settings: HepG2 Attagene TRANS FXR-GAL4 reporter transcription;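 also: hits raise reporter mRNA above DMSO so AC50 marks FXR activation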
Protocol: ATG_TRANS is a cell-based, multiplexed-readout assay that uses HepG2, a human liver cell line, with measurements taken at 24 hours after chemical dosing in a 24-well plate.ATG_FXR_TRANS is one of 30 assay component(s) measured or calculated from the ATG_TRANS assay. It is designed to make measurements of mRNA induction, a form of inducible reporter, as detected with fluorescence intensity signals by Reverse transcription polymerase chain reaction (RT-PCR) and Capillary electrophoresis technology.Data from the assay component ATG_FXR_TRANS was analyzed into 1 assay endpoint. This assay endpoint, ATG_FXR_TRANS, was analyzed in the positive analysis fitting direction relative to DMSO as the negative control and baseline of activity. Using a type of inducible reporter, measures of mRNA for gain-of-signal activity can be used to understand the reporter gene at the transcription factor-level as they relate to the gene NR1H4. Furthermore, this assay endpoint can be referred to as a primary readout, because this assay has produced multiple assay endpoints where this one serves a reporter gene function. To generalize the intended target to other relatable targets, this assay endpoint is annotated to the nuclear receptor intended target family, where the subfamily is non-steroidal.
Human liver HepG2 cells are transiently transfected with multiple reporter transcription units (MRTUs) in 6-well plates using FuGene 6 reagent (Roche; 3 ml FuGene/1 mg DNA). The MRTU constructs are regulated by a cis-regulating element (promoter). […] A major difference between the CIS and TRANS system is that in CIS activities of endogenous TFs are measured, whereas the TRANS assay evaluates changes in activities of exogenous, chimeric NR-Gal4 proteins. […] At the end of 24 hour incubation, total RNA was isolated using TriZol reagent (Invitrogen). The isolated RNA is then reverse-transcribed using oligo(dT) primer and Mo-MLV reverse transcriptase (Invitrogen) with DNAse I (Ambion) treatment for 30 min. The one-tenth of the produced cDNA was amplified by PCR using Taq DNA polymerase (Invitrogen) and two reporter sequence-specific primers. The PCR products were fluorescently labeled by primer extension with 6-arboxyfluorescein (6-FAM) 5'-labeled reporter sequence-specific primer (2 min at 95 C, 20 s at 68 C and 10 min at 72 C) and these products were digested with 5U of HpaI (New England Biolabs) for 2h at 37 C. The fragments were purified using Qiaquick PCR columns (Qiagen), analyzed on an ABI 3130xL genetic analyzer (Applied Biosystems) with peak positions identified by using a set of X-rhodamine (ROX)-labeled MapMarker1000 molecular weight standards (BioVentures). The raw capillary electrophoresis data was processed using Attagraph software (Attagene).

Chain of Bile acid receptor (Homo sapiens) (Q96RI1 whole entry, looked up, the tested form may be a part): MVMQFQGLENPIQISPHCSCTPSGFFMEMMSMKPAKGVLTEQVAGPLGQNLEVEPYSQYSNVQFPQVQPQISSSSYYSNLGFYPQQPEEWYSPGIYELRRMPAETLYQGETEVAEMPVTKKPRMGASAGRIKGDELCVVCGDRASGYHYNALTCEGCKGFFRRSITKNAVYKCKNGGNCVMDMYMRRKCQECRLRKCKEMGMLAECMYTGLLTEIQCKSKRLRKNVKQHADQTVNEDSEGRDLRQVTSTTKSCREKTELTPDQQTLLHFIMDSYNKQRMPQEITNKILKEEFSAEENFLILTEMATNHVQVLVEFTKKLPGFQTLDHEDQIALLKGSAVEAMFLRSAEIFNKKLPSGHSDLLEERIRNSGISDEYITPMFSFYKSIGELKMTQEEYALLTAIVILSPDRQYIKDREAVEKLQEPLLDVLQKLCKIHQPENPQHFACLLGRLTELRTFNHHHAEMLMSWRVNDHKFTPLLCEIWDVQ

Structure (SMILES)	outcome	AC50
C=CC(F)(F)C(F)(F)C(F)(F)C(F)(F)C(F)(F)C(F)(F)C(F)(F)C(F)(F)F	inactive	
FC(F)(F)C(F)(F)C(F)(F)C(F)(F)C(F)(F)C(F)(F)CC1CO1 (stereo not given)	inactive	
CCCCCC=O	inactive	
C=C(C)C(=O)OCC(F)(F)C(F)(F)C(F)(F)F	inactive	
O=C(O)C(F)(F)C(F)(F)C(F)(F)C(F)(F)F	inactive	
O=C(O)C(F)(F)C(F)(F)C(F)(F)F	inactive	
O=C(O)C(F)(F)C(F)(F)C(F)F	inactive	
OCC(F)(F)C(F)(F)C(F)(F)F	inactive	
CC(C)OC(=O)c1ccccc1C(=O)OC(C)C	inactive	
FC(F)(F)C(F)(F)C(F)(F)N(C(F)(F)C(F)(F)C(F)(F)F)C(F)(F)C(F)(F)C(F)(F)F	inactive	
NC(=O)C(F)(F)C(F)(F)C(F)(F)C(F)(F)F	inactive	
CCC(=O)OCCc1ccccc1	inactive	
COC(=O)CCC(F)(F)C(F)(F)C(F)(F)C(F)(F)F	inactive	
Nc1ccc([N+](=O)[O-])cc1O	inactive	
FC(F)(F)C(F)(F)C(F)(F)CI	inactive	
O[Si](c1ccccc1)(c1ccccc1)c1ccccc1		85.2 µM (active)
O=C(O)C=C(C(F)(F)F)C(F)(F)F	inactive	
CCCCCCS	inactive	
FC(F)(F)C(F)(F)C(F)(F)C(F)(F)C(F)(F)C(F)(F)CCS	inactive	
C(=C(c1ccccc1)c1ccccc1)c1ccccc1	inactive	

Structure (SMILES)	outcome	AC50
CCCCOCCOCCOC(=O)CCCCC(=O)OCCOCCOCCCC	inactive	
CCCCOc1ccc(N)cc1	inactive	
CC(Cc1ccc(O)c(O)c1)C(C)Cc1ccc(O)c(O)c1 (stereo not given)	inactive	
OCC(F)(F)C(F)(F)C(F)(F)C(F)(F)C(F)(F)C(F)(F)F	inactive	
CC(C)=CCCC(C)CCOC(=O)C(C)C (stereo not given)	inactive	
CC/C=C\CCOC(C)=O	inactive	
CO[Si](OC)(c1ccccc1)c1ccccc1	inactive	
O=S(=O)(OCCOC(F)(F)F)C(F)(F)F	inactive	
OCCCC(F)(F)C(F)(F)C(F)(F)C(F)(F)C(F)(F)C(F)(F)C(F)(F)F	inactive	
CCCCC(CC)COP(=O)(O)OCC(CC)CCCC (stereo not given)	inactive	
CCCCCCOC(=O)c1ccccc1O	inactive	
O=S(=O)(O)C(F)(F)C(F)(F)C(F)(F)C(F)(F)C(F)(F)C(F)(F)C(F)(F)F	inactive	
FC1CC(F)(F)C(F)(F)C1(F)F (stereo not given)	inactive	
O=C(O)C(F)(OC(F)(F)C(F)(OC(F)(F)C(F)(OC(F)(F)C(F)(F)C(F)(F)F)C(F)(F)F)C(F)(F)F)C(F)(F)F (stereo not given)	inactive	
[Co]	inactive	
c1ccc(B(c2ccccc2)c2ccccc2)cc1	inactive	
Cc1ccc(S(=O)(=O)OCC(F)(F)C(F)(F)C(F)(F)C(F)(F)C(F)(F)C(F)F)cc1	inactive	
O=S(=O)(OCC(F)F)C(F)(F)F	inactive	
FC(F)(F)C(F)(F)C(F)(F)C(F)(F)C(F)(F)C(F)(F)C(F)(F)Br	inactive	
FC(F)(F)C(F)(F)CNCC(F)(F)C(F)(F)F	inactive	
